Source: PubChem BioAssay
An excerpt weighted towards active compounds, which were near 1.4% of everything screened.
TrxR1 substrate: qHTS Assay for Substrates of Mammalian Selenoprotein Thioredoxin Reductase 1 (TrxR1): qHTS. Thioredoxin reductase 1, cytoplasmic (Rattus norvegicus), O89049. purified TrxR1 substrate turnover, NADPH consumption readout. Potency, µM (doses to about 114 µM), inactives show top-dose activity change, negative = substrate turnover. hit rate 0.01% among 390,000; note: potency is the fitted concentration of half-maximal effect; nearly all actives have a fitted effect of over 50% in size
Target sequence (O89049 whole entry, looked up): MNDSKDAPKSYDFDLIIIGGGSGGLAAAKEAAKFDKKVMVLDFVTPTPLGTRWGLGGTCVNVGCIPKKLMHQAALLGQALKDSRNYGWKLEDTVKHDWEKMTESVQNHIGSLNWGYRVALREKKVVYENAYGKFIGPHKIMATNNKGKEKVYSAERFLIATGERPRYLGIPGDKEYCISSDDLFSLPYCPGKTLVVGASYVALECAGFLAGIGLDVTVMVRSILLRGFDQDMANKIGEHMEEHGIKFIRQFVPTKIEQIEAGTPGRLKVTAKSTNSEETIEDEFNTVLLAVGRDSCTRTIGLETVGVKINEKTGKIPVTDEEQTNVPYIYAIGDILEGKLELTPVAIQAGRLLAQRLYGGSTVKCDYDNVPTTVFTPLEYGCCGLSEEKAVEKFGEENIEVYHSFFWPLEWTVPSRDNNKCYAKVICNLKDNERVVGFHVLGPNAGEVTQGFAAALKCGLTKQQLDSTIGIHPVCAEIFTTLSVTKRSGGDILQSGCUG
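Rat TrxR1, dispensed at 90 nM, was prereduced with 400 uM NADPH (final) for 5 min at ~22 deg C, then incubated with compound 15 min before 400 uM selenite. A first-read NADPH fluorescence drop versus no-compound background flagged substrates.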
TrxR1 inh: qHTS Assay for Inhibitors of Mammalian Selenoprotein Thioredoxin Reductase 1 (TrxR1): qHTS | Thioredoxin reductase 1, cytoplasmic (Rattus norvegicus), O89049 | recombinant rTrxR1, NADPH fluorescence consumption, selenite substrate | Potency, µM (top dose mostly 114 µM), inactives show at the highest dose activity change, negative = inhibition, actives largely listed as inhibitors | hit rate 1% among 390,000; note: potency is the fitted concentration of half-maximal effect; nearly all actives have a fitted effect of over 65% in size
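Rat TrxR1 (90 nM in the dispensed reagent) was pre-reduced with 400 uM NADPH for 5 min at room temperature, then incubated with compound for 15 min. After 400 uM selenite was added, NADPH fluorescence (Ex 340/Em 450 nm) was followed for 8 min.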
PKM2 activator: qHTS Assay for Activators of Human Muscle isoform 2 Pyruvate Kinase; Pyruvate kinase PKM (Homo sapiens), P14618; purified PKM2, Kinase-Glo ATP luminescence, activation; response scale: 0% is enzyme alone, no compound; Potency, µM (top dose mostly 57.5 µM), without a hit: at the top dose activation, usual class: activators; hit rate 0.34% among 260,000; AID 1631, 2009; note: potency is the fitted concentration of half-maximal effect; nearly all actives have a fitted effect of over 55% in size
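Purified hPK-M2 (>95% pure) converted ADP (0.1 mM final) to ATP with 0.5 mM PEP in 50 mM imidazole pH7.2, KCl, MgCl2, Tween 20, BSA; 1 h at room temperature. ATP detected by Kinase-Glo luminescence.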
LDHA block: qHTS assay for inhibitors of human lactate dehydrogenase | activity change, % (values are at about 110 or 230 µM) | purified LDHA, NADH/diaphorase-resazurin fluorescence; hits give low values | AID 1347041, 2019 | hit rate 0.15% among 480,000; in the data active = activity change below about -30%; inconclusive = mostly about -25% to -30%;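 note: plate controls were DMSO wells for no effect and wells without enzyme for full effect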
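Human LDH5 at 2 nM final in Tris HCl pH 7.4 with 0.06 mM NADH and 0.2 mM pyruvate, reacted 5 minutes at room temperature. Remaining NADH coupled via diaphorase/resazurin; resorufin fluorescence read at 0 and 20 minutes, normalized to enzyme-free and DMSO wells.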
GLS inhibitor: qHTS for Inhibitors of Glutaminase (GLS); Glutaminase kidney isoform, mitochondrial (Homo sapiens), O94925; GLS enzymatic activity, qHTS titration; Potency, µM (series often up to 45.5 µM), without a hit: top-dose activity change, negative = inhibition, hits mostly inhibitors; hit rate 0.21% among 410,000; AID 624170, 2012; note: potency is the fitted concentration of half-maximal effect
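Glutamate formation by hKGA was monitored fluorometrically using coupled glutamate oxidase, HRP and Amplex Red. Substrate was added as 1 mM L-glutamine solution; incubation was 30 min at RT after an initial read.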
mIDH1 inhibitor: qHTS for Inhibitors of mutant isocitrate dehydrogenase 1 (IDH1): qHTS. Potency, µM (titrated, usually from 76.6 µM), for inactives: at the highest dose activity change, negative = inhibition, actives largely listed as inhibitors. Isocitrate dehydrogenase [NADP] cytoplasmic (Homo sapiens), O75874. IDH1-R132H enzyme, NADPH consumption, diaphorase/resazurin fluorescence. hit rate 0.093% among 390,000. AID 602179, 2012; note: potency is the fitted concentration of half-maximal effect; nearly all actives have a fitted effect of over 65% in size
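IDH1-R132H (0.5 ug/mL dispensed) in pH 7.5 Tris buffer was preincubated 30 min with compound, then given a substrate mix of 0.016 mM NADPH and 2 mM alpha-KG for 80 min at room temperature; remaining NADPH was read by diaphorase/resazurin fluorescence.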
The depositor's hits bear a star; ? = inconclusive; . = not tested or not shown; [ ] = another dose, or the depositor's remark. Unless noted, calls come from the whole dose curve; as a rule, active = well fitted curve in the direction sought with a large enough effect; inconclusive = small, poorly fitted or top-dose-only effect, or another doubt; inactive = no such curve, though single readings can be large; an effect the other way counts as inactive or inconclusive. Unless noted, % is set by controls: 0 for no effect and ±100 for the full control effect.

SMILES | TrxR1 substrate | TrxR1 inh | PKM2 activator | LDHA block | GLS inhibitor | mIDH1 inhibitor
Cc1c(CCC(=O)N[C@@H](C)C(=O)O)c(=O)oc2cc3oc4c(c3cc12)CCCC4 | 17% | -7% | . | 0 | 2% | 8%
CCCCNC(=S)N/N=C/c1cccc(OCC)c1O | -4% | 2% | -8% | -5 | 8.9µM* | -3%
COc1ccccc1CNC(=O)c1nc(-c2ccccc2)oc1C | . | . | . | -15 | . | .
Cc1cc(C#Cc2c(-c3ccccc3)n(C)c3ccccc23)ccc1F | 14% | 35µM* | 1% | -2 | 1% | 0%[38.3 µM]
Cc1nc([N+](=O)[O-])c(Sc2nc3ccc([N+](=O)[O-])cc3[nH]2)n1Cc1ccccc1 | -13% | 2.5µM* | ? | -3 | -11% | 3%
COc1ccc(NC(=O)C(Cl)=C(Cl)Cl)cn1 | 6%[57.1 µM] | 8%[57.1 µM] | 0% | -1 | -2% | -2%
COc1ccc(NC(=O)CCCS(=O)(=O)c2nc(-c3ccc(OC)c(OC)c3)cc(C(F)(F)F)n2)cc1OC | -5% | 25µM* | . | 7 | -2% | 11%
CN(C)C(=O)CCS(=O)(=O)Cc1coc(-c2ccc(F)cc2)n1 | . | . | . | -34* | . | .
O=C(CCSc1ccc(Cl)cc1)Nc1ccc(CSc2ccccc2)cc1 | . | . | . | 5 | . | .
COc1ccc(C2Nc3ccccc3C(=O)N2Cc2ccco2)cc1COc1ccc([N+](=O)[O-])cc1 (stereo not given) | 5% | 10% | ? | -1 | 10% | -3%
CC(C)=CCc1c(O)cc2c(=O)c3ccc(O)cc3oc2c1O | 1% | 19% | . | -4 | 14% | 0%
C=CCNc1nc(C(=O)OC(C)C(=O)Nc2ccc(NC(C)=O)cc2)cs1 (stereo not given) | . | . | . | -3 | . | .
Cc1ccc(S(=O)(=O)CCC(=O)Oc2ccc3c(C)cc(=O)oc3c2)cc1 | 382% | 71µM* | . | -4 | -5% | 11%
CN1CC[n+]2cnc3ccccc3c21 | 13%[57.1 µM] | -6%[57.1 µM] | -20% | -33* | 10% | 0%
Cc1cc(C)c(S(=O)(=O)N/N=C/c2ccc([N+](=O)[O-])o2)c(C)c1 | -4% | 13µM* | 1% | 2 | -2% | 14%
Cc1ccc(-c2ccc(/C=C3/NC(=O)NC3=O)o2)cc1[N+](=O)[O-] | -4% | -18% | 25% | -6 | 5% | 2%
N#Cc1nc(-c2ccccc2Cl)oc1N1CCCCCC1 | . | . | . | -12 | . | .
Cc1cc(C)cc(NS(=O)(=O)c2ccc3c(c2)c(=O)n(C)c(=O)n3C)c1 | -1% | -4% | ? | -1 | 2% | 2%
COc1ccc(-c2csc(-c3ccc(O)cc3)n2)cc1 | 2% | 56µM* | 13% | -12 | 49% | -11%
Cc1c(S(=O)(=O)c2ccccn2)c(N)n(Cc2ccccc2)c1C | 2%[57.1 µM] | 11µM* | 3% | 2 | -6% | 11%
O=C(/C=C/c1ccc(O)c(O)c1)c1ccccc1O | -4% | ? | -3% | 13 | 5.6µM* | 5%
COC(=O)C(C)NC(=O)C12CC3CC(CC(Br)(C3)C1)C2 (stereo not given) | . | . | . | -5 | . | .
O=C(NCc1ccco1)/C(=C/c1ccccc1)NC(=O)c1ccco1 | 4% | 25% | 0% | -9 | 0% | 0%
